# In PubChem BioAssay (Tox21):
# Inconclusive results are not listed. Entries that show only a call come without a potency. Active and inactive are the calls of the source. Calls come from the whole dose curve; as a rule, active = well fitted cell-killing curve with a large enough effect in the repeat runs; inconclusive = weak or mixed curves, or effect the other way; inactive = no such curve, though single readings can be large or run the other way.
# Test: qHTS assay to identify small molecule agonists of the vitamin D receptor (VDR) signaling pathway - cell viability counter screen (AID 743224); note: nearly all actives have a fitted effect of over 50% in size
# Conditions: VDR-bla HEK293T viability, CellTiter-Glo luminescence, 16 h; series mostly up to 62.6 µM
# Text: U.S. Tox21 Program National Center for Advancing Translational Sciences [NCATS] NIH Chemical Genomics Center [NCGC] U.S. Environmental Protection Agency [EPA] National Institutes of Environmental Health Sciences [NIEHS] National Toxicology Program [NTP] U.S. Food and Drug Administration [FDA] Tox21 Assay Overview: The vitamin D receptor (VDR), a member of nuclear hormone receptor superfamily, plays a critical role in calcium homeostasis and bone metabolism. It is also involved in cell differentiation and growth, and thrombogenicity. […] The cytotoxicity of the Tox21 compound library against the VDR-bla cell line was tested in parallel by measuring the cell viability using CellTiter-Glo assay (Promega, Madison, WI) in the same wells.
# Tox21 Assay Protocol Summary: VDR-bla cells were dispensed at 2,000 cells/6 uL/well into black wall/clear-bottom 1536-well plates using a Multidrop Combi (Thermo Fisher Scientific, Waltham, MA) dispenser. After the assay plates were incubated at a 37C and 5% CO2 for 4 h, 23 nL of compounds dissolved in DMSO, positive controls or DMSO only was transferred to the assay plate by a Pintool station (Kalypsys, San Diego, CA). The plates were incubated at 37C and 5% CO2 for 16 h. After 1 uL of LiveBLAzerTM B/G FRET substrate was added using a Bioraptr Flying Reagent Dispenser (FRD) workstation (Beckman Coulter, Indianapolis, IN, USA), the plates were incubated at room temperature for 2 h, and fluorescence intensity was measured by an Envision plate reader (PerkinElmer, Shelton, CT). For cell viability readout that measures cytotoxicity, 3 ul/well of CellTiter-Glo reagent was added into the assay plates using a FRD. After 30 min incubation at room temperature, the luminescence intensity in the plates was measured using a ViewLux (PerkinElmer) plate reader.
# Potency is the fitted concentration of half-maximal effect.
row,Structure (SMILES),Potency
1,CCOC(=O)Oc1ccc(CCNC(=O)[C@H](CCSC)NC(C)=O)cc1OC(=O)OCC,inactive
2,O=C(O)CCCc1c[nH]c2ccccc12,inactive
3,Oc1cccc2[nH]ccc12,inactive
4,CC(C)(C)C(O)/C=C/c1ccc2c(c1)OCO2 (stereo not given),inactive
5,O=C(O)CCS,inactive
6,O=S(=O)(O)CO,inactive
7,CCCCCCC(CO)CCCC (stereo not given),inactive
8,CC(CCc1ccc(O)cc1)NCCc1ccc(O)c(O)c1 (stereo not given),inactive
9,CCC(CO)(CO)CO,inactive
10,CC(C)(O)CCc1ccccc1,inactive
11,CC(=O)OCC(C)C,inactive
12,CCCCCCOC(=O)CCCCC,inactive
13,CCC1CCC(CCC(=O)O)C1 (stereo not given),inactive
14,COc1cc(S(=O)(=O)Nc2ccccc2)c(OC)cc1N,inactive
15,COc1ccc(-n2nc(C(F)F)cc2-c2ccc(S(C)=O)cc2)cc1 (stereo not given),inactive
16,Cc1ccc(NC(=O)N(C)C)cc1NC(=O)N(C)C,inactive
17,CCOC(=O)C(C)O (stereo not given),inactive
18,CCN(CC)C(=O)N1CCN(C)CC1,inactive
19,CCCCC[C@H](O)/C=C/[C@H]1[C@H](O)CC(=O)[C@@H]1C/C=C\CCCC(=O)O,inactive
20,C1=CCC2CC=CC2C1 (stereo not given),inactive

row,Structure (SMILES),Potency
1,CCCOC(=O)c1c(Cl)c(Cl)c(Cl)c(Cl)c1C(=O)OCCC,inactive
2,COc1ccc(/C=C/C(=O)c2ccc(OC)cc2OC)cc1,inactive
3,CNC1CCCN(c2c(F)cc3c(=O)c(C(=O)O)cn(C4CC4)c3c2OC)C1 (stereo not given),inactive
4,CO[C@@H]1[C@@H](OC)[C@H](C)[C@@](O)(CC(=O)O)O[C@H]1[C@H](C)[C@H]1O[C@@]2(CC[C@@](C)([C@H]3CC[C@@](C)([C@@H]4O[C@@H]([C@H]5O[C@](C)(O)[C@H](C)C[C@@H]5C)C[C@@H]4OC4C[C@H](OC)[C@@H](OC)[C@H](C)O4)O3)O2)C[C@H](O)[C@H]1C (stereo not given in full),5.96 µM (active)
5,CCCCCCCC(=O)OCCCCCC,inactive
6,CCCCCCCC/C=C\CCCCCCCC(=O)OCCO,inactive
7,SCCc1cnccn1,inactive
8,CCCCCC,inactive
9,Cc1cc([N+](=O)[O-])ccc1N,inactive
10,CCCCCCCCCCCCCC(=O)OCC(O)CO (stereo not given),inactive
11,CCN(CC)CCOc1ccccc1C(=O)CCc1ccccc1,inactive
12,CC1=C2[C@@H]([C@H](C)CC[C@H]2/C=C(\C)C(=O)O)[C@H](O)C1,inactive
13,CC1=CC[C@@]23C[C@@H]1C(C)(C)[C@@H]2CC[C@H]3C,inactive
14,Nc1ccc(NC(=O)c2ccc(N)cc2)cc1,inactive
15,Nc1ccc(F)cc1,inactive
16,CC(C)COC(=O)COc1cc(Cl)c(Cl)cc1Cl,inactive
17,Cc1ccc2c(c1)CCCN2,inactive
18,Cc1ccc2nc(N)[nH]c(=O)c2c1Sc1ccncc1,inactive
19,O=C(O)c1cccc(C[C@@H]2COc3ccc(OCc4nc5cc(F)ccc5s4)cc3[C@@H]2O)c1,inactive
20,O=C(NC(Cc1cc(=O)[nH]c2ccccc12)C(=O)O)c1ccc(Cl)cc1 (stereo not given),inactive
